PubChem BioAssay (Tox21)
“And” between values parts separate entries of the source, which are not always exact repeats. Equal entries are not always repeated. Results filed as inconclusive are left out. Entries that show only a call come without a potency. The source made the active and inactive calls. The call rests on the fitted dose curve; in most records, active means well fitted activation curve with a large enough effect in the repeat runs; inconclusive means weak or mixed curves; inactive means no such curve, though single readings can be large or run the other way.

Test: qHTS assay for small molecules that induce genotoxicity in human embryonic kidney cells expressing luciferase-tagged ATAD5 (AID 651632); further: nearly all actives have a fitted effect of over 15% in size
Settings: HEK293T ATAD5-luciferase induction, 16 h; series mostly up to 83.3 µM; activation: at the top concentration
Text: U.S. Tox21 Program National Center for Advancing Translational Sciences [NCATS] NIH Chemical Genomics Center [NCGC] U.S. Environmental Protection Agency [EPA] National Institutes of Environmental Health Sciences [NIEHS] National Toxicology Program [NTP] U.S. Food and Drug Administration [FDA] Tox21 Assay Overview: As cancer cells divide rapidly and during every cell division they need to duplicate their genome by DNA replication. The failure to do so results in the cancer cell death. Based on this concept, many chemotherapeutic agents were developed but have limitations such as low efficacy and severe side effects etc. A new cell based assay was developed to find the compounds that effectively block DNA replication either by directly damaging DNA or by inhibiting other cellular mechanisms. Enhanced Level of Genome Instability Gene 1 (ELG1; human ATAD5) protein levels increase in response to various types of DNA damage. Using a luciferase reporter-gene tagged with ATAD5, a cell-based assay [developed by Kyungjae Myung, NHGRI, NIH] was used to measure the induction of ATAD5 in human embryonic kidney cells (HEK293T). So, increase in luciferase activity can be used to identify the compounds that cause genetic stress.
Tox21 Assay Protocol Summary: For genotoxicity screening, 2,000 cells in 5 uL/well were dispensed into white, solid-bottom 1536-well plates using a Multidrop Combi (Thermo Scientific) dispenser. Following transfer of 23 nL compound or DMSO vehicle by a pin tool, the plates were incubated 16 hr at 37C and 5% CO2. 5 ul Amplite (AAT Bioquest, Inc.) was then added to each plate and following 30 min incubation at room temperature, luciferase activity was quantified on a ViewLux CCD-based plate reader.
Potency means the concentration at half of the fitted maximal effect.

Compound	Potency	activation
Cc1ccc(C)c(O)c1	inactive	–
CC(C)=CCO	inactive	–
O=C1OC2(c3ccccc31)c1cc(I)c(O)c(I)c1Oc1c2cc(I)c(O)c1I	inactive	–
O=C(O)COCCN1CCN(C(c2ccccc2)c2ccc(Cl)cc2)CC1 (stereo not given)	inactive	–
COc1cc([C@H]2Oc3cc([C@H]4Oc5cc(O)cc(O)c5C(=O)[C@@H]4O)ccc3O[C@@H]2CO)ccc1O	inactive	–
CCCCCCCCCCC(CO)CCCCCCCC (stereo not given)	inactive	–
C[C@]12C=CC(=O)C=C1CC[C@H]1[C@@H]3C[C@@H](O)[C@](O)(C(=O)CO)[C@@]3(C)C[C@H](O)[C@@]12F	–	6.92% (inactive)
Cc1ccc(S(=O)(=O)O)cc1C	inactive	–
CN(C)C	inactive	–
CC(=O)O[C@]1(C(C)=O)CC[C@H]2[C@@H]3C=C(Cl)C4=CC(=O)CC[C@]4(C)[C@H]3CC[C@@]21C	inactive	–
CCC(=O)O[C@H]1[C@H](O[C@@H]2[C@@H](C)[C@H](O[C@H]3C[C@@](C)(OC)[C@@H](O)[C@H](C)O3)[C@@H](C)C(=O)O[C@H](CC)[C@@](C)(O)[C@H](O)[C@@H](C)C(=O)[C@H](C)C[C@@]2(C)O)O[C@H](C)C[C@@H]1N(C)C	inactive	–
CN(Cc1cnc2nc(N)nc(N)c2n1)c1ccc(C(=O)N[C@@H](CCC(=O)O)C(=O)O)cc1	inactive	–
OC[C@H]1O[C@@H]2O[C@H]3[C@H](O)[C@@H](O)[C@@H](O[C@H]4[C@H](O)[C@@H](O)[C@@H](O[C@H]5[C@H](O)[C@@H](O)[C@@H](O[C@H]6[C@H](O)[C@@H](O)[C@@H](O[C@H]7[C@H](O)[C@@H](O)[C@@H](O[C@H]1[C@H](O)[C@H]2O)O[C@@H]7CO)O[C@@H]6CO)O[C@@H]5CO)O[C@@H]4CO)O[C@@H]3CO	inactive	–
[Na+]	inactive	–
CC(=O)Nc1ccc2c(c1)Cc1cc(NC(C)=O)ccc1-2	inactive	–
c1ccc2c(c1)ccc1ncccc12	inactive	–
CNC[C@H](O)c1ccc(O)c(O)c1	inactive	–
C=C[C@H]1CN2CC[C@H]1C[C@@H]2[C@@H](O)c1ccnc2ccc(OC)cc12	inactive	–
CC1(C)OC(=O)NC1=O	inactive	–
C[N+](C)(C)CCO	inactive	–

Compound	Potency	activation
Oc1ccc(C(c2ccc(O)cc2)C(Cl)(Cl)Cl)cc1	inactive	–
CCCOCCO	inactive	–
CCCCCCCCCCCCCO	inactive	–
NCCOCCO	inactive	–
O=Cc1ccccc1C=O	11.9 µM (active)	–
C=CC(=O)OCCCC	inactive	–
C/C=C/C(=O)N(CC)c1ccccc1C	inactive	–
COc1ccc(C(=O)c2ccccc2O)c(O)c1	inactive	–
c1ccc2c(c1)[nH]c1ccccc12	inactive	–
COC(=O)CC(=O)OC	inactive	–
CC(=O)[C@@]1(O)CC[C@H]2[C@@H]3C[C@H](C)C4=CC(=O)C=C[C@]4(C)[C@@]3(F)[C@@H](O)C[C@@]21C	inactive	–
CCCCCC1C(=O)CCC1CC(=O)OC (stereo not given)	inactive	–
C1COCCN1	inactive	–
Brc1nc2ccccc2s1	inactive	–
O=C(O)c1ccc(O)cc1	inactive	–
c1ccc2c(c1)ccc1cc3c(ccc4ccccc43)cc12	853 nM (active) and 959 nM (active)	–
Nc1ccc(O)c(N)c1	inactive	–
Nc1cc([N+](=O)[O-])ccc1C(=O)O	inactive	–
C=CC(C)(O)CCC=C(C)C (stereo not given)	inactive	–
CC(=O)OC(C)C	inactive	–
